The entries come from a sample that favours hits as a whole.
NTMT1 inh = NTMT1 methyltransferase inhibition | Q9BV86 | NTMT1 MTase-Glo SAH luminescence, purified enzyme | Potency, µM (titrated, usually from 114 µM), without a hit: at the highest dose activity change, negative = inhibition, most hits filed as inhibitors | hit rate 2.5% among 59,000;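 further: potency means the concentration at half of the fitted maximal effect; plate controls were DMSO vehicle for no effect and no enzyme for full effect; nearly all actives have a fitted effect of over 65% in size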
Target sequence (Q9BV86 whole entry, looked up): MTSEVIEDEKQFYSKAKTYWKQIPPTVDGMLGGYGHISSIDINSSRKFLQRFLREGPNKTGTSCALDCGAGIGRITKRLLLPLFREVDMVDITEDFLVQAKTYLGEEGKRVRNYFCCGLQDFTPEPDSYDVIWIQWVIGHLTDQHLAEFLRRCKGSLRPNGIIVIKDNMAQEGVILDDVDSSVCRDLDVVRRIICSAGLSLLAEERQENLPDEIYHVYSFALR
B2AR arrestin ag = ADRB2 beta-arrestin recruitment | P07550 | HTLA Tango cells, beta-arrestin recruitment, luciferase luminescence, 18 h | Potency, µM (doses to about 46.1 µM), usual class: activators | 44,000 tested, under 10 active;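 further: potency means the concentration at half of the fitted maximal effect; 0% = DMSO and full agonism = EC100 isoproterenol or metaproterenol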
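Tango cells expressing recombinant beta2-AR and beta-arrestin were treated with compounds (up to 46 microM titration) in DMEM with 1% FBS for 18 hr at 37 degrees C. Beta-arrestin recruitment drove tTA-dependent luciferase, read by luminescence; curves were fitted and classed.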
FH mod = Identification of activators of human fumarate hydratase by quantitative high-throughput screening; FH coupled MDH/diaphorase resazurin fluorescence, 15 min; Potency, µM (doses to about 79.9 µM), inactives show top-dose activity change, negative = inhibition, usual class: inhibitors; hit rate 0.22% among 54,000; AID 1347055, 2019; further: potency means the concentration at half of the fitted maximal effect; on the % scale 0 is the no-effect control and ±100 the full control effect; the screen sought activators but most active calls are inhibition curves; nearly all actives have a fitted effect of over 45% in size
PTAP-TSG101 blk = blocks PTAP binding to human TSG101, validation | Q99816 | Fluorescence polarization, FITC-PTAP peptide/Tsg101, 20 min | Potency, µM (series often up to 115 µM), hits mostly inhibitors | 44,000 tested, under 10 active | AID 1347069; further: potency means the concentration at half of the fitted maximal effect; 0% is about no effect
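Fluorescence polarization: Tsg101 binding domain (10 uM final) in 10 mM HEPES pH 7.5, 0.15 M NaCl, 0.01% Tween 20, 3 mM EDTA, 0.1 mM TCEP; compounds pinned; FITC-PTAP peptide 50 nM final; 20 min, r.t.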
GALK inh = inhibits human galactokinase; P51570; recombinant GALK, Kinase-Glo ATP luminescence, 1 h; Potency, µM (doses to about 57.5 µM), inactives show top-dose activity, negative = inhibition, actives largely listed as inhibitors; 44,000 tested, under 10 active; AID 1347072;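 further: plate controls were full GALK reaction for no effect and reaction lacking GALK for full effect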
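5 nM GALK; 35 uM ATP; 100 uM D-galactose; 20 mM HEPES pH 8.0, 5 mM MgCl2, 60 mM NaCl, 1 mM DTT, 0.01% BSA; 1 h RT; Kinase-Glo Plus luminescence.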
DYRK1A inh-1 = inhibitors of human DYRK1A kinase; recombinant DYRK1A, Kinase-Glo ATP depletion luminescence; hit rate 80% among 100; shares compounds with NTMT1 inh; AID 2705; Potency, µM (top dose mostly 76.9 µM), inactives show at the highest dose activity change, negative = inhibition, actives largely listed as inhibitors
CLK4 inh-1 = confirmation of human CLK4 kinase inhibitors, SAR round 2 | AID 493204 | recombinant Clk4, Kinase-Glo ATP luminescence, 4.5 h | Potency, µM (doses to about 76.9 µM), inactives show at the top dose activity, negative = inhibition, most hits filed as inhibitors | hit rate 90% among 90 | shares compounds with NTMT1 inh
Target sequence (Q9HAZ1 whole entry, looked up): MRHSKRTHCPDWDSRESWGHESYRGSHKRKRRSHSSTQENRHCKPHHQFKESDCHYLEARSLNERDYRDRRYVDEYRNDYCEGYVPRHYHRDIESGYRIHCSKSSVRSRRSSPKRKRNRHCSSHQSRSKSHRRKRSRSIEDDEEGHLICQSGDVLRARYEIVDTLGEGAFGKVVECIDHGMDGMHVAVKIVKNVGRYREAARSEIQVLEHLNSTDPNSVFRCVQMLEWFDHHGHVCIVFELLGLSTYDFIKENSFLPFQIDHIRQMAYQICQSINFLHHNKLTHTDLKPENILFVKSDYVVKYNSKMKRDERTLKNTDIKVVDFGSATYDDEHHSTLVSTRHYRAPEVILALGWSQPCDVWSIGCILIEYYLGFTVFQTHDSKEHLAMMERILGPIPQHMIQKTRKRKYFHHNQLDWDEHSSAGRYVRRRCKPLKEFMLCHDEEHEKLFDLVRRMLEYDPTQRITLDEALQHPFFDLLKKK
CLK4 inh-2 = CLK4 kinase inhibition, SAR round 2; shares compounds with NTMT1 inh; Reaction Biology kinase assay, 10 uM ATP; Potency, µM, usual class: inhibitors; hit rate 100% among 65; AID 504421; calls by dose curve
DYRK1A inh-2 = blocks human DYRK1A kinase in radiometric assay. Potency, µM, usual class: inhibitors. shares compounds with NTMT1 inh. hit rate 90% among 65. Reaction Biology kinase assay, 10 uM ATP;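 active means compounds that showed inhibition of Dyrk1a and received a fitted potency; inactive means compounds that showed no inhibition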
CLK2 RBC = blocks human CLK2 kinase in radiometric assay | hit rate 90% among 65 | AID 504427 | Reaction Biology kinase assay, 10 uM ATP | shares compounds with NTMT1 inh | Potency, µM, actives largely listed as inhibitors;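 active means compound that inhibits Clk2 kinase in the dose series, with an IC50 potency reported; inactive means no inhibition seen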
CLK3 inh = inhibitors of human CLK3 kinase; shares compounds with NTMT1 inh; recombinant CLK3 kinase assay, 10 uM ATP; Potency, µM, actives largely listed as inhibitors; hit rate 40% among 65; AID 504428;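 active means compounds that inhibited Clk3 enough in the ten-dose series to give a half-maximal potency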
DYRK1B inh = inhibitors of human Dyrk1b kinase. shares compounds with NTMT1 inh. Recombinant Dyrk1b kinase assay, 10 uM ATP. Potency, µM, actives largely listed as inhibitors. hit rate 80% among 65;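 active means compounds whose dose response shows an inhibitor phenotype against the kinase Dyrk1b; inactive means compounds showing no inhibitor phenotype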
CLK1 RBC = inhibitors of human CLK1 kinase. shares compounds with NTMT1 inh. recombinant Clk1 kinase assay, 10 uM ATP. Potency, µM, usual class: inhibitors. hit rate 90% among 65. AID 504430;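 active means compounds that block the splicing kinase Clk1 enough to give a fitted half-inhibition concentration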
HSD17B4 inh = HSD17B4 (human) inhibition, HPGD counter-screen | hit rate 10% among 230 | Potency, µM (titrated, usually from 57.1 µM), without a hit: at the highest dose activity change, negative = inhibition, usual class: inhibitors | purified HSD17B4, estradiol/NAD+, NADH fluorescence | shares compounds with NTMT1 inh
ALDH1A1 inh = counter-screen for HPGD inhibitors: human ALDH1A1 inhibition; Potency, µM (doses to about 57.1 µM), for the others: top-dose activity change, negative = inhibition, usual class: inhibitors; hit rate 93% among 230; AID 743195; recombinant ALDH1A1, NADH fluorescence, propionaldehyde/NAD+; shares compounds with NTMT1 inh
NNMT counter = human NNMT inhibition, NTMT1 counter-screen. shares compounds with NTMT1 inh. NNMT MTase-Glo luminescence, SAH detection. Potency, µM (highest dose often 57.1 µM), for inactives: at the top dose activity, negative = inhibition, actives largely listed as inhibitors. hit rate 10% among 120
Numbers without * were called inactive; i = inactive; ? = inconclusive; nt = not tested or not shown; ! = repeats disagree; [ ] = dose if it differs, or a comment. Unless noted, the call rests on the fitted dose curve; in most records, active means well fitted curve in the direction sought with a large enough effect; inconclusive means small, poorly fitted or top-dose-only effect, or another doubt; inactive means no such curve, though single readings can be large; an effect the other way counts as inactive or inconclusive.

SMILES | NTMT1 inh | B2AR arrestin ag | FH mod | PTAP-TSG101 blk | GALK inh | others
O=C(O)c1cccc(Nc2ncnc3ccc(Br)cc23)c1 | 20% | i | -4% | i | 0%
Cc1oc2ncnc(N3CCOCC3)c2c1C(=O)N(Cc1ccccc1)C(C)C | ? | i | 5% | i | 1%
Cc1nc(CN(C)c2ncnc3ccc(-c4ccc5c(c4)OCO5)cc23)cs1 | 7.9µM* | nt | -9% | nt | nt | DYRK1A inh-1=0.041µM*
Cc1cccc(C)c1NC(=O)Cn1c(=O)n(Cc2ccc(C(=O)NCc3ccco3)cc2)c(=O)c2sccc21 | ? | i | -21% | i | -1%
O=C(Nc1cc2cc[nH]c2cn1)c1ccccc1 | 22µM*! | nt | -2% | nt | nt | NNMT counter=14µM*
Cc1ccc(Cn2c(=O)c3cccnc3n(CC(=O)Nc3cccc(C(F)(F)F)c3)c2=O)cc1 | 8% | i | -33% | i | -2%
CCCCN(CCCC)C(=O)CN1C[C@H](c2ccc3c(c2)OCO3)[C@@H](C(=O)O)[C@@H]1c1ccc(OC)cc1 | ? | nt | 1% | nt | nt
CCc1ccc(Nc2ncnc3sc4c(c23)CCCC4)cc1 | -6% | i | -6% | i | 0%
Cc1nc(C)c(-c2ccc3ncnc(NCCc4cnc[nH]4)c3c2)s1 | ? | nt | nt | nt | nt | DYRK1A inh-1=26µM*
Cc1cc(C)c2c(c1)[C@@H](N(Cc1cc(C(F)(F)F)cc(C(F)(F)F)c1)c1nnn(C)n1)CCCN2CC1CCC(C(=O)O)CC1 (stereo not given in full) | 5% | nt | nt | nt | nt
Cc1cc(C)c(S(=O)(=O)N(CCc2cccc(Br)c2)Cc2ccc(-c3cccc(S(C)(=O)=O)c3)cc2)c(C)c1 | 9% | nt | nt | nt | nt
C[C@@H]1CC[C@]2(C(=O)O)CC[C@]3(C)C(=CCC4[C@]5(C)C(CC[C@]43C)C(C)(C)[C@@H](O)[C@H](O)[C@@H]5O)C2[C@]1(C)O (stereo not given in full) | -11%[29.8 µM] | nt | 0%[53.3 µM] | nt | nt
CCNC(=O)c1ccc(-c2ccc3ncnc(NCCc4cnc[nH]4)c3c2)o1 | -3%[57.5 µM] | nt | nt | nt | nt | CLK4 inh-1=1.3µM*
O=[S+]([O-])(Nc1ccccc1)c1ccc(NCc2ccc(Cl)cc2O)cc1 | 11% | nt | nt | nt | nt
Cc1ccc(CN2CCc3nc(Nc4ccc5c(c4)OCCO5)ncc3C2)cc1 | 3% | i | -18% | i | 2%
Cc1cn([C@H]2C[C@H](N[S+](=O)([O-])Cc3cccc(Cl)c3)[C@@H](CO)O2)c(=O)[nH]c1=O | 5% | nt | nt | nt | nt
O=C(Cc1c(F)cccc1F)Nc1cc(OCc2ccc(Cl)cc2)ccn1 | 1%[57.5 µM] | nt | -21% | nt | nt | NNMT counter=?
Cc1ccsc1CN(C)c1ncnc2ccc(-c3ccc(COC(=O)N(C)C)o3)cc12 | nt | nt | nt | nt | nt | CLK4 inh-1=1.5µM*
CC(O)c1ccc(-c2ccc3ncnc(N4CCOCC4)c3c2)o1 (stereo not given) | ? | nt | nt | nt | nt | CLK4 inh-1=0.41µM*;CLK4 inh-2=1.9*;DYRK1A inh-2=29µM*;CLK2 RBC=19µM*;CLK3 inh=i;DYRK1B inh=45µM*;CLK1 RBC=9µM*
COc1nnc2ccc(N3CCC(c4ccc(OCCN5CCN(C)C(=O)[C@H]5C)cc4)CC3)nn12 | 7% | nt | nt | nt | nt
CCOC(=O)c1ccc(-c2ccc3ncnc(NCCc4cnc[nH]4)c3c2)o1 | ? | nt | nt | nt | nt | DYRK1A inh-1=1.6µM*
O=C(Nc1ccc(Cl)c(S(=O)(=O)N2CCOCC2)c1)c1ccc(S(=O)(=O)N2CCCCC2)cc1 | 7% | nt | nt | nt | nt
N#Cc1c(-c2ccc(Cl)c([N+](=O)[O-])c2)no[n+]1[O-] | 0%[57.5 µM] | nt | nt | nt | nt
O=C1Nc2ccccc2/C1=C\c1ccc(O)cc1 | -18% | nt | nt | nt | nt
CC(C)(C)CNc1ncnc2ccc(-c3ccc4c(c3)OCO4)cc12 | nt | nt | nt | nt | nt | DYRK1A inh-1=0.0091µM*
Cc1cc(-c2nnc3n2CCCCC3)c(C)n1-c1ccc(Cl)cc1 | 23% | nt | nt | nt | nt
Cc1cc(-c2nnc3n2CCCCC3)c(C)n1-c1ccc(Cl)c(Cl)c1 | 19% | nt | nt | nt | nt | HSD17B4 inh=11%;ALDH1A1 inh=0.61µM*

Source: PubChem BioAssay
